From PubChem
A selection: hits, their analogues and other compounds. The true share with any hit is near 9%.
IMPase Li inh – IMPase inhibition in cells with lithium potentiation. Potency, µM (doses to about 59.4 µM), inactives show at the top dose activity, negative = IMPase inhibition, most hits filed as inhibitors. hit rate 0.35% among 210,000. CHO-M1 cells, IP1 TR-FRET (IP-One), carbachol + lithium;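 also: IP1 builds up when IMPase is blocked and the TR-FRET signal falls; plate controls were basal vehicle for no effect and high inhibitor control for full effect; nearly all actives have a fitted effect of over 50% in size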
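CHO cells stably expressing M1 receptor (2000/well, cultured 16–30 h) treated 30 min at 37C with compound plus low lithium. Cytosolic IP1 by TR-FRET (665/620 ratio and 620 channel) after 10 min lysis; AC50 by Hill fit.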
HPGD block – blocks human HPGD enzyme activity | P15428 | purified HPGD, NADH fluorescence kinetic, PGE2 substrate | Potency, µM, for the others: at the highest dose activity change, negative = inhibition, most hits filed as inhibitors | hit rate 4.3% among 150,000 | AID 894; active = well fitted inhibition curve with a large enough effect, not every such curve was filed as active; inconclusive = small, poorly fitted or top-dose-only effect, or another doubt; inactive = no such curve, though single readings can be large or run the other way
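20 nM HPGD preincubated 15 min at room temperature with compound in 50 mM Tris-HCl pH 8, 0.01% Tween 20. Started with 1 mM NAD+ and 30 uM prostaglandin E2; NADH fluorescence (360/450 nm) read 5 times over 30-s intervals, last minus first.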
ALDH1A1 inh – ALDH1A1 (human) enzyme inhibition | P00352 | Purified ALDH1A1, NADH fluorescence, propionaldehyde substrate | Potency, µM (series often up to 75.3 µM), inactives show at the highest dose activity, negative = inhibition, actives largely listed as inhibitors | hit rate 7.3% among 220,000 | AID 1030; active = well fitted inhibition curve with a large enough effect, not every such curve was filed as active; inconclusive = small, poorly fitted or top-dose-only effect, or another doubt; inactive = no such curve, though single readings can be large or run the other way;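 also: plate controls were no enzyme wells and a reference inhibitor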
Target sequence (P00352 whole entry, looked up): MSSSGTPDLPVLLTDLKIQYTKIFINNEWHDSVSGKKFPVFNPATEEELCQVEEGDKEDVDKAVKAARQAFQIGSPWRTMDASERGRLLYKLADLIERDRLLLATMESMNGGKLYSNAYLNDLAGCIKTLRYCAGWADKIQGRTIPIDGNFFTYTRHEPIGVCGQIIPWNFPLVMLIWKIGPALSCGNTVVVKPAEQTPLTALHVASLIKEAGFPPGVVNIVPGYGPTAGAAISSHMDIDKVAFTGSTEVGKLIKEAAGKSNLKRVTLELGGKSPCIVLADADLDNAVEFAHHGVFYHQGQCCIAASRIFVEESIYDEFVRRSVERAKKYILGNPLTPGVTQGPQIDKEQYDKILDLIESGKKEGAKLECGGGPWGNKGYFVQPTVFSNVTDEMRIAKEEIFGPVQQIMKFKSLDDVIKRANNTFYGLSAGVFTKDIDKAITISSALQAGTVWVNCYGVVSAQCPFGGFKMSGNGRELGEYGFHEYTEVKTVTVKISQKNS
LMNA splice mod – changes lamin A minigene splicing in HeLa cells; HeLa LMNA splicing GFP/RFP minigene ratio, 48 h; Potency, µM (series often up to 46.1 µM), without a hit: at the highest dose ratio change, negative = inhibition, usual class: inhibitors; hit rate 0.01% among 200,000; AID 1487; active = well fitted inhibition curve with a large enough effect in the signal ratio, with a control signal flat, not every such curve was filed as active; inconclusive = small, poorly fitted or top-dose-only effect, or effect the other way, or a change in a side signal; the % refers to the signal ratio
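S3 HeLa cells stably expressing lamin A-EGFP splicing minigene plus DsRed2, 600 cells/well, 48 h compound exposure at 37C. Laser-scanning cytometry; analysed as GFP (500-530 nm)/RFP (575-640 nm) total intensity ratio; 0.5% DMSO vehicle.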
KinaseGlo FLuc – counter-screen: inhibitors of Kinase-Glo firefly luciferase. Q27757. Kinase-Glo luciferase, ATP luminescence, 8 min. Potency, µM (top dose mostly 38.3 µM), for the others: top-dose activity change, negative = inhibition, usual class: inhibitors. hit rate 0.28% among 200,000; also: nearly all actives have a fitted effect of over 60% in size
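Luminescence was the read-out, taken after 8-minute incubation at ambient temperature. Luciferase turned over luciferin with 10 uM ATP in imidazole pH 7.2 buffer containing KCl, MgCl2, Tween 20 and BSA.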
An asterisk follows results filed as active; ? = inconclusive; · = no result shown; [ ] = another dose, or the depositor's remark. Unless noted, calls follow the shape of the dose curve; as a rule, active = well fitted curve in the direction sought with a large enough effect; inconclusive = small, poorly fitted or top-dose-only effect, or another doubt; inactive = no such curve, though single readings can be large; an effect the other way counts as inactive or inconclusive. Unless noted, % is scaled to controls: 0 for no effect and ±100 for the full control effect; potency is read from the fitted curve at half-maximal effect.

SMILES	IMPase Li inh	HPGD block	ALDH1A1 inh	LMNA splice mod	KinaseGlo FLuc
CN1CCN(C(CC(=O)Nc2cccc(O)c2)C(=O)O)CC1 (stereo not drawn)	3.4%	·	11.7%	·	·
CCOC(=O)c1sc(NC(=O)c2cc(-c3ccc(C)cc3)nc3ccccc23)c(C#N)c1C	25.0%[38.3 µM]	22.4µM*	?	6.5%	-1.9%
CCOC(=O)C1=C(C)NC(=O)NC1c1ccc(-c2ccccc2F)o1 (stereo not drawn)	3.1%	5.6%	20µM*	?	-0.2%
O=C(COc1cccnc1[N+](=O)[O-])c1ccc(Cl)s1	·	·	0.708µM*	·	·
O=C(Nc1ccc(Cl)c([N+](=O)[O-])c1)C(NCCCO)c1ccccc1 (stereo not drawn)	6.7%	-2.7%	0.708µM*	1.2%	2.7%
CCOC(=O)c1c(C)[nH]c(C)c1C(=O)COC(=O)c1cc(OC)c(OC)cc1OC	-3.5%	·	19.2%	-4.1%[46 µM]	0.4%
CCN(C(=O)c1cc2cccc(OC)c2oc1=O)c1ccccc1	15.1%[38.3 µM]	22.4µM*	-2.5%	-0.3%	0.2%
CCCCN1C(=O)/C(=c2\sc3nc(=O)c(-c4ccccc4)nn3c2=O)c2ccccc21	-14.2%[38.3 µM]	25.1µM*	4.47µM*	3.5%	-3.9%
O=C(c1ccco1)N1CCC2(CCCN(c3ccncc3)C2)CC1	25.3%	-2.3%	3.55µM*	·	-1.5%
CCN(CC(=O)Nc1ccc2c(c1)OCCO2)Cc1cc(=O)n2ccsc2n1	-12.0%	·	20µM*	·	3.2%
COc1ccc(-c2n[nH]c(=S)n2/N=C/C=C\c2ccccc2OC)cc1	0.0%	0.891µM*	?	?	0.3%
Cc1cc(/C=C2\NC(=O)NC2=O)c(C)n1-c1ccc(N2CCOCC2)cc1	·	·	25.1µM*	·	·
COC(=O)C1(C)C=C2C(=C(c3ccccc3)C(=O)C2C)CN1 (stereo not drawn)	-9.0%	-3.1%	?	·	0.6%
c1ccc(COc2ccc(Nc3ncnc4nc[nH]c34)cc2)cc1	16.8%[38.3 µM]	15.8µM*	-13.9%	20.9%	-6.5%
CCOC(=O)c1c(NC(=O)c2ccccc2Cl)sc2c1CCCC2	·	·	·	-29.0%[46 µM]	·
CC(=O)Nc1ccc(NC(=S)NC(=O)c2ccc([N+](=O)[O-])cc2)cc1	4.6%	-19.5%	-4.9%	3.9%	0.3%
CC(=O)N=c1sc2nc3ccccc3nc2n1N(C(C)=O)C(C)=O	12.6µM*	?	?	0.5%	0.7%
Cn1c(=O)c2c(ncn2CC2OCCO2)n(C)c1=O	3.0%	-10.2%	2.7%	·	1.2%[39.9 µM]
COc1ccc(NC(=O)N2CC[C@@]3(CCCN(C(C)=O)C3)C2)cc1	28.0%	-8.1%	?	·	-4.8%
COc1ccc(N2C(=O)CC(N3CCC(c4nc5ccccc5[nH]4)CC3)C2=O)cc1 (stereo not drawn)	27.8%[38.3 µM]	1.7%	?	6.5%	-0.6%
O=C(NCCc1cccs1)C1CC(c2c(Cl)cccc2Cl)=NO1 (stereo not drawn)	-4.8%[38.3 µM]	14.1µM*	-0.7%	14.2%	1.7%
CCC(C)(C)NC(=O)C(c1ccc(C)cc1)N(CCN1CCOCC1)C(=O)CNC(=O)c1cccs1 (stereo not drawn)	16.1%	·	7.2%	-19.2%[46 µM]	-2.4%
CC(=O)Nc1ccc2c(c1)nc1n2CCN(C2CCCCC2)C1	5.4%	·	?	5.5%[46 µM]	-7.6%
CCC(C)NC(=O)/C=C1\Sc2ccccc2NC1=O (stereo not drawn)	8.6%	?	?	-2.2%	1.0%
Cc1nc2cnc(N3CCOCC3)nc2n(CCc2ccccc2)c1=O	-8.4%	·	?	-25.1%	·
SMILES	IMPase Li inh	HPGD block	ALDH1A1 inh	LMNA splice mod	KinaseGlo FLuc
CC(C)(C)c1ccccc1NC(=O)c1c(O)c2cccc3c2n(c1=O)CC3	7.6%	·	?	?	4.5%
CCCn1c2ccc(F)cc2c2nnc(NN)nc21	10.4%	·	4.47µM*	?	-1.6%
Cc1cc(N)ccc1N1CCCC1	44.9%[38.3 µM]	-5.4%	25.1µM*	10.9%	-8.9%
CCCCNC(=O)c1ccc2c(c1)NC(=O)C(CS(=O)(=O)Cc1ccc(F)cc1Cl)N2 (stereo not drawn)	·	·	·	-7.0%[46 µM]	·
COc1ccc(-c2nc3cnc(N4CCN(C)CC4)nc3n(Cc3cccs3)c2=O)cc1	25.8%	·	-5.1%	?	·
CC(=O)Nc1ccc(N2CCCCC2)c(C(=O)Nc2cccc(C)c2)c1	-4.2%[38.3 µM]	-8.7%	11.2µM*	-1.7%	0.6%
